Test [1] in a line: NCI Yeast Anticancer Drug Screen. Data for the rad50 strain (AID 155).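 Note: 0% = growth of vehicle-only cultures of the same strain.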 Particulars: S. cerevisiae rad50 strain growth inhibition; at 50.0 µM; stronger effect = higher value. A digest of the protocol:
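DNA repair mutant yeast, compound exposure, growth read-out; inhibition is taken relative to vehicle.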

A short description of test [2]: NCI Yeast Anticancer Drug Screen. Data for the mec2-1 strain (AID 157). Particulars: S. cerevisiae mec2-1 strain, at 50.0 µM, stronger effect = higher value. A digest of the protocol:
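Strain: mec2-1 (DNA repair/cell cycle alteration). Compound exposure, then growth measured; inhibition expressed relative to vehicle.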

The nature of test [3]: NCI Yeast Anticancer Drug Screen. Data for the sgs1 mgt1 strain (AID 161).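 Note: 0% = growth of cultures given vehicle only.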 Particulars: S. cerevisiae sgs1 mgt1 strain, at 50.0 µM, stronger effect = higher value. The gist of the method: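 Test agents were incubated with a DNA-repair-mutant yeast strain. Growth was then read and compared against vehicle-treated controls.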
Test [4] can be described thus: NCI Yeast Anticancer Drug Screen. Data for the cln2 rad14 strain (AID 165).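 Note: 0% = growth equal to vehicle treated cultures.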 Particulars: S. cerevisiae cln2 rad14 strain, at 50.0 µM, stronger effect = higher value. A digest of the protocol:
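Compounds are applied to the cln2 rad14 yeast strain, and growth is then compared with that of vehicle-treated cultures to give inhibition.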

A short description of test [5]: NCI Yeast Anticancer Drug Screen. Data for the bub3 strain (AID 167). Particulars: S. cerevisiae bub3 mutant strain, at 50.0 µM, stronger effect = higher value. The gist of the method: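 In this screen, a yeast mutant lacking normal mitotic checkpoint function is challenged with compound. Relative growth versus vehicle gives the inhibition value.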
Test [6] can be described thus: NCI Yeast Anticancer Drug Screen. Data for the mlh1 rad18 strain (AID 175). Particulars: S. cerevisiae mlh1 rad18 strain growth inhibition; at 50.0 µM; stronger effect = higher value. The gist of the method:
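Read-out is yeast growth inhibition, calculated against vehicle-only controls. The compound was applied to a strain engineered with DNA damage repair alterations.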

The structures appear in SMILES notation. This is part of a sample that, as a whole, favours compounds with a hit. Of some 79,000 tested, about 15% had one in any assay. Values without a mark were called inactive. Active and inactive are the calls of the source. Cut-off read from the data, not from the text of the source: active = growth inhibition above about 70%; inactive = the rest.

With `CCN(CC)Cc1cc(Oc2ccc(O)c(CN(CC)CC)c2)ccc1O`, the growth inhibition in test [1] is 11.1%; in test [2] it was 8.5%; in test [3], 3.65%; in test [4] it was -22.7%; in test [5], 11.6%; in test [6], -4.4%.

In the case of `O=C(ONC1CCC(CC2CCCCC2)CC1)c1ccccc1` (stereo not drawn), the growth inhibition was 98.5% (active) in test [1]; 98.8% (active) in test [2]; 99% (active) in test [3]; 96.8% (active) in test [4]; 98.2% (active) in test [5]; 98.5% (active) in test [6].

Turning to `O=[N+]([O-])c1cccc(-c2csc(N=Nc3c(O)[nH]c4ccccc34)n2)c1`, the growth inhibition in test [1] was -29.6%; in test [2], -8.9%; in test [3], -0.3%; in test [4] it was -12.9%; in test [5], 14.2%; in test [6], 13.3%.

`Nc1nc(N)c(N=Nc2ccc(S(=O)(=O)O)cc2)c(N)n1`: the growth inhibition in test [1] was -5.35%; in test [2] it was -5.3%; in test [3], 4.25%; in test [4], -21.1%; in test [5], 2%; in test [6], 10.5%.

As to `CCOC(=O)COc1cc2c(cc1C(CC)c1ccccc1)OCO2` (stereo not drawn), the growth inhibition in test [1] is -7.85%; in test [2], -1.45%; in test [3], -3.25%; in test [4], 5.95%; in test [5] it was 9.45%; in test [6] it was 2.9%.

With `Cc1ccc(-n2c(C)n[nH]c2=O)cc1`, the growth inhibition in test [1] is -10.7%; in test [2], -18%; in test [3], -9.8%; in test [4], 8%; in test [5] it was -4.3%; in test [6] it was 3.2%.

In the case of `CCC1CN2CCc3cc(OC)c(OC)cc3C2CC1C#N` (stereo not drawn), the growth inhibition is 15.4% in test [1]; 9.2% in test [2]; 23.8% in test [3]; 21.1% in test [4]; 12.1% in test [5]; 23.1% in test [6].

`CC12CCC3c4ccc(Cc5ccc([N+](=O)[O-])cc5)cc4CCC3C1CCC2=O` (stereo not drawn): the growth inhibition was 32.6% in test [1]; 9.2% in test [2]; 10.8% in test [3]; 19.7% in test [4]; 1.05% in test [5]; 25.6% in test [6].

`COc1cc(C=C2N=C(c3ccccc3)N(n3c(-c4ccccc4)nc4ccccc4c3=O)C2=O)cc(OC)c1OC`: the growth inhibition was -7.4% in test [1]; -6.6% in test [2]; 9.45% in test [3]; 7.85% in test [4]; 0.65% in test [5]; 21.6% in test [6].

For the compound `CN(C1CCCCC1)S(=O)(=O)c1ccc(N)cc1`, the growth inhibition in test [1] was 7.65%; in test [2], -3.35%; in test [3] it was 12%; in test [4] it was 11.4%; in test [5], 5.25%; in test [6], 24.5%.

Turning to `O=C1NC(=O)C(CN2C(=O)/C(=C/c3cccc(O)c3)SC2=S)C(=O)N1`, the growth inhibition was -55.2% in test [1]; -20.8% in test [2]; -29.7% in test [3]; -20.6% in test [4]; -20.4% in test [5]; -71.8% in test [6].

Take `CC(C)(Cc1ccccc1)C(=C=C=C=C(c1ccccc1)C(C)(C)Cc1ccccc1)c1ccccc1`: the growth inhibition in test [1] was -14.8%; in test [2], -3.7%; in test [3], -32.2%; in test [4], 5.9%; in test [5] it was 2.95%; in test [6] it was -15.7%.

On to `CC(=O)OCC1C(OC(C)=O)C(OC(C)=O)C(n2cnc3c(N)ncnc32)N1C(C)=O` (stereo not drawn), for which the growth inhibition was 17.1% in test [1]; 3.75% in test [2]; 16.3% in test [3]; 11.4% in test [4]; 1.5% in test [5]; 4.35% in test [6].

Turning to `O=C1OC(c2cccc(Cl)c2)=N/C1=C\c1cc(Br)ccc1O`, the growth inhibition in test [1] is 20.6%; in test [2], 5.7%; in test [3], 27.8%; in test [4], 5.2%; in test [5], -0.4%; in test [6], 5.95%.

Regarding `CC(C)=CCC/C(C)=N\Nc1ccc([N+](=O)[O-])cc1[N+](=O)[O-]`, the growth inhibition in test [1] is -39.4%; in test [2], -6.7%; in test [3], 4.75%; in test [4], -15.6%; in test [5], 2.15%; in test [6], 5.4%.

Consider `O=C1NNC2NC(=O)C3(NN2C1=O)c1ccccc1-c1ccccc13` (stereo not drawn), for which the growth inhibition in test [1] is -18%; in test [2], -21.5%; in test [3], 0.45%; in test [4], -5.8%; in test [5] it was -11.7%; in test [6], -15.4%.

Regarding `Cc1ccc(C(=O)OC2C3(C)CCC(C3)C2(C)C)cc1` (stereo not drawn), the growth inhibition in test [1] is 15.9%; in test [2], 18.3%; in test [3] it was 14.3%; in test [4] it was -37.2%; in test [5], 10.2%; in test [6] it was -0.15%.

For `CCOC(=O)C1=C(NC(C)(C)C)OC/C1=N\NC(=O)Cc1ccccc1`, the growth inhibition was 42.8% in test [1]; -3.6% in test [2]; 21.2% in test [3]; 16.6% in test [4]; 26.2% in test [5]; 28.1% in test [6].

As for `CC(C)=CCc1c(O)ccc(C(=O)[C@H]2C(c3ccc(O)cc3O)CC(C)=C[C@@H]2c2c(O)cc(O)c3c(=O)c(CC=C(C)C)c(-c4ccc(O)cc4O)oc23)c1O` (stereo partly drawn), the growth inhibition in test [1] was 88.4% (active); in test [2] it was 90% (active); in test [3] it was 92% (active); in test [4], 89% (active); in test [5], 90.2% (active); in test [6], 89.8% (active).

As for `O=C(/C=C\c1ccc([N+](=O)[O-])cc1)c1ccccc1`, the growth inhibition is -1.6% in test [1]; -6.1% in test [2]; -2.4% in test [3]; -28.3% in test [4]; -3.6% in test [5]; -16.2% in test [6].

Regarding `COc1ccc(-c2cc(-c3cc(C)cc(Br)c3O)no2)cc1`, the growth inhibition was -6.55% in test [1]; -13.3% in test [2]; -10.8% in test [3]; -3.2% in test [4]; -4.4% in test [5]; 14.3% in test [6].

Regarding `CCOC(=O)C/C(C)=C1/N=C(c2ccccc2)OC1=O`, the growth inhibition in test [1] was 28.9%; in test [2], 7.85%; in test [3], 23.2%; in test [4] it was 14.8%; in test [5], 37%; in test [6], 30.8%.

For the compound `CSc1nc(SC)c2c(C(N)=S)[nH]nc2n1`, the growth inhibition is 23.3% in test [1]; 20.9% in test [2]; 47% in test [3]; 19.7% in test [4]; 18.6% in test [5]; 23.6% in test [6].

For `c1ccc2cc3c(cc2c1)Cn1c-3nc2ccccc21`, the growth inhibition is 19.4% in test [1]; -8.7% in test [2]; 13.2% in test [3]; 6.55% in test [4]; 11.4% in test [5]; 27.8% in test [6].

As for `O=C(CN1C(=O)c2cccc3c(Br)ccc(c23)C1=O)c1ccc(F)cc1`, the growth inhibition in test [1] was -10.4%; in test [2], -14.7%; in test [3] it was 7.6%; in test [4], 18.7%; in test [5], -12%; in test [6], 1.3%.

For `CC(C)C(/C=C/c1ccccc1)=N\NC(=S)NN`, the growth inhibition in test [1] is -5.25%; in test [2], -5.9%; in test [3], 17.1%; in test [4], 13.4%; in test [5] it was 26.6%; in test [6], 32.4%.

For the compound `CN(C)C(=O)C1CCNCC1`, the growth inhibition is 2.5% in test [1]; -2.1% in test [2]; -4.15% in test [3]; -9.5% in test [4]; -11.3% in test [5]; 3.45% in test [6].

As to `CC(=O)O[C@@H]1CC[C@@]2(C)C(=O)C34C[C@@]5(C)C([C@@H](C)CCCC(C)C)CCC5(C)[C@](O)(O3)C(=O)[C@H]4C2C1(C)C` (stereo partly drawn), the growth inhibition in test [1] is 18.4%; in test [2], 24.6%; in test [3], 11.5%; in test [4], 1.8%; in test [5], -0.05%; in test [6], 27.1%.

Turning to `O=C1C=CC(Nc2ccc(Cl)c(Cl)c2)C1Nc1ccc(Cl)c(Cl)c1` (stereo not drawn), the growth inhibition in test [1] was 39.5%; in test [2], 36.1%; in test [3] it was 42.8%; in test [4] it was 28.6%; in test [5] it was 26.7%; in test [6] it was 45%.

With `Cc1ccccc1/C=N/Nc1ccc([N+](=O)[O-])cc1[N+](=O)[O-]`, the growth inhibition in test [1] was -2.45%; in test [2], 13.4%; in test [3], -1.75%; in test [4], -35.1%; in test [5], -25.1%; in test [6], -11.8%.

Regarding `Nc1nc(N)c2nc(/C=C/c3ccc4c(c3)OCO4)cnc2n1`, the growth inhibition in test [1] was -2.25%; in test [2], -25.4%; in test [3], -4.5%; in test [4] it was 2.15%; in test [5], -9.1%; in test [6], -13.8%.

`CCOC(=O)CCC(C(=O)OCC)N1C(=O)c2ccccc2C1=O` (stereo not drawn): the growth inhibition in test [1] was 1%; in test [2] it was 6.75%; in test [3], 8.25%; in test [4] it was 11.8%; in test [5], 23.8%; in test [6], -1.7%.

On to `[O-][n+]1cc[n+]([O-])c2cc(O)ccc21`, for which the growth inhibition is -13.5% in test [1]; -25.1% in test [2]; 3.8% in test [3]; -20.1% in test [4]; 1.1% in test [5]; 10.7% in test [6].

As to `COc1ccc2c(C)cc(N/N=C(\C)c3cn(C)n(-c4ccccc4)c3=O)nc2c1`, the growth inhibition in test [1] is -2.25%; in test [2], -7.1%; in test [3], -5.95%; in test [4], 13.2%; in test [5] it was -1.8%; in test [6] it was 1.65%.

Take `CC(=O)c1c(C)[nH]c(C(=O)O)c1C`: the growth inhibition is 24.7% in test [1]; 4.3% in test [2]; 8.75% in test [3]; -14.4% in test [4]; 5.35% in test [5]; 16.6% in test [6].

For the compound `O=c1cn[nH]c(=O)[nH]1`, the growth inhibition in test [1] is 35.4%; in test [2], 0.7%; in test [3] it was 32.5%; in test [4] it was 10.8%; in test [5], 4.9%; in test [6], 11.5%.

With `COC1OC2COC(C)(c3ccccc3)OC2C(O)C1[NH-].COC1OC2COC(C)(c3ccccc3)OC2C(O)C1[NH-].[Cl][Pt+2][Cl]` (stereo not drawn), the growth inhibition in test [1] is -0.25%; in test [2] it was -2.7%; in test [3] it was -7.8%; in test [4], -25.3%; in test [5], -3.05%; in test [6] it was 35.4%.

Consider `COc1cccc(N(CCO)C2CCCCC2)c1`, for which the growth inhibition in test [1] is 12.8%; in test [2], 4.2%; in test [3], 18.2%; in test [4], 15.7%; in test [5], 10.9%; in test [6] it was 2%.

Source of the values: PubChem BioAssay (NCI).
